Results filed as inconclusive are left out. Activity calls are given as the source filed them. Calls come from the whole dose curve; as a rule, active = well fitted inhibition curve with a large enough effect; inconclusive = small, poorly fitted or top-dose-only effect; inactive = flat fitted curve, though single readings scatter.
Tests used:
[1] = tested on: CRL-7250; assay: Cytotoxic Profiling of Annotated Libraries Using Quantitative High-Throughput Screening (AID 1296008); details: Five cell lines viability, CellTiter-Glo ATP luminescence, 48-72 h; max response: active compounds read low; for max response: % is set by controls: 0 for no effect and ±100 for the full control effect
In short: (§1)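 Cells exposed to compounds for 48 or 72 hr at 37 degrees Celsius. Viability read as ATP-coupled luminescence with CellTiter-Glo after 10 min at room temperature.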

[2] = tested on: HaCat; assay: as above; details: Five cell lines viability, CellTiter-Glo ATP luminescence, 48-72 h; max response: active compounds read low
In short: as §1

[3] = tested on: KB-3-1; assay: as above; details: Five cell lines viability, CellTiter-Glo ATP luminescence, 48-72 h; max response: active compounds read low
In short: as §1

[4] = tested on: HACAT; assay: qHTS assay to identify novel small-molecules to repurpose for Merkel cell carcinoma treatment (AID 1296009); details: MCC and control cell lines, CellTiter-Glo viability, 72 h; at 44.8 µM (top of the series) unless noted
In short: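 Cells were treated for 72 hr at 37 degree celsius with compounds in 8- or 11-point dose response. Viability was read by CellTiter-Glo luminescence, normalized to no-cell (cytotoxicity) and DMSO controls.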

[5] = tested on: NIH3T3; assay: Cytotoxic Profiling of Annotated Libraries Using Quantitative High-Throughput Screening (AID 1296008); details: Five cell lines viability, CellTiter-Glo ATP luminescence, 48-72 h; max response: active compounds read low; for max response: % is set by controls: 0 for no effect and ±100 for the full control effect
In short: as §1

Measured: max response
Note: nearly all actives have a fitted effect of over 60% in size.

COc1ccc2nccc(C(=O)CC[C@@H]3CCN(CC#Cc4cc(F)cc(F)c4F)C[C@@H]3C(=O)O)c2c1
inactive: [1] -3.43% | [2] | [3] 5.2% | [4]

COc1ccc(C(=O)O[C@H]2C=COC=C3C=C4C(=O)N(C)C(=S)C(=O)N4[C@@H]32)cc1Oc1cc(C=O)ccc1O
inactive: [1] -5.08% | [2] | [3] | [4] inactive [at 17.4 µM]

COc1ccccc1OCCN1CC(COc2cccc3[nH]c4ccccc4c23)OCC1=O (stereo not drawn)
inactive: [1] | [2] | [3] -7.07% | [4]

C=C1C(=O)OC2/C=C(\C)CC/C=C(\C=O)C(OC)C(OC(=O)C(C)CC)C12 (stereo not drawn)
inactive: [1] -23.9% | [2] | [3] -2.57% | [4]

N#CC(CCCN1CCN(/N=C/c2cccnc2)CC1)(c1ccccc1)c1ccccc1
inactive: [1] -20.5% | [2] -26.9% | [5] -25.1%

Cc1[nH]c(/C=C2\C(=O)Nc3cc(-c4ccccc4)ccc32)c(C)c1CCC(=O)O
inactive: [1] -17.7% | [2] | [3] -8.26% | [4]

CCCOc1ccc(S(=O)(=O)N2CCN(CCO)CC2)cc1-c1nc2c(CCC)cn(CC)c2c(=O)[nH]1
inactive: [1] -15% | [2] | [3] 7.41% | [5] 4.33% | [4]

CC[C@H](C)/C=C(C)/C=C/C1=CC2=C(Cl)C(=O)[C@](C)(O)[C@H](OC(C)=O)[C@H]2CO1
inactive: [1] -9.34% | [2] | [3] -1.44% | [5] | [4]

Reference: PubChem BioAssay (NCATS)
